Data taken from article PMC10668032, “Altered binding affinity of SIX1-Q177R correlates with enhanced WNT5A and WNT pathway effector expression in Wilms tumor”.
Over roughly 33,000 sequences, “e-score” has its median near -0.05; the highest 2% begin near 0.38. The list comes from a sample in which the highest values are over-represented; it also holds similar and randomly drawn sequences.

Each sequence was assayed against T1, SIX1-Q177R homeodomain (human, UniProt Q15475 108-198, Q177R) (assay: universal protein binding microarray; Universal all-10-mer PBM (8x60K, AMADID 030236), 300 nM GST-tagged protein, Alexa Fluor 488 anti-GST; buffer, salt, pH and temperature not stated (as in Berger); high values mean tight binding). Conditions: protein: ivt; tags: N-terminal GST; dsDNA, one strand shown.
T1 sequence: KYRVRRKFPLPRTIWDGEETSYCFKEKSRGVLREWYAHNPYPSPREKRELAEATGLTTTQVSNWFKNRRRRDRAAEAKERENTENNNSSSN
In short: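 GST-tagged homeodomains were made by in vitro transcription/translation and quantified by anti-GST western blot against a recombinant GST standard curve. They were applied in duplicate at 300 nM final concentration to universal 'all 10-mer' protein binding microarrays (8×60K format). Binding was quantified as 8-mer E-scores with the Universal PBM Analysis Suite.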

Sequence | binding signal
GGTACACC | 0.4848 ± 0.00354 E-score
ACGCGGGC | 0.164 ± 0.0117 E-score
ACTTACCC | 0.186 ± 0.0205 E-score
AACCCCAC | 0.222 ± 0.0452 E-score
ACTACTCC | 0.163 ± 0.045 E-score
GGATAACA | 0.204 ± 0.00942 E-score
ATGAGACA | 0.159 ± 0.0072 E-score
ACCCCTCT | 0.304 ± 0.0038 E-score
CGGATACA | 0.294 ± 0.0106 E-score
CAAGGGTA | 0.19 ± 0.0194 E-score
ACTCTCCC | 0.163 ± 0.0151 E-score
GGATACAA | 0.161 ± 0.00762 E-score
CTTGGGGA | 0.158 ± 0.0109 E-score
ATACACAG | 0.187 ± 0.0325 E-score
CCGATCCC | 0.221 ± 0.00253 E-score
CGTGACTC | 0.207 ± 0.00528 E-score
ACCGCGGT | 0.187 ± 0.0496 E-score
CACGACAG | 0.1738 ± 0.000629 E-score
AGGTATCA | 0.324 ± 0.0386 E-score
CAACACCA | 0.4741 ± 0.00414 E-score
CAGCACAC | 0.269 ± 0.0132 E-score
CTCGGGTC | 0.155 ± 0.0227 E-score
TAACACGA | 0.399 ± 0.00944 E-score
CGTGTCAG | 0.441 ± 0.0089 E-score
ACGATGGG | 0.151 ± 0.0168 E-score

Sequence | binding signal
GTGTACGA | 0.43943 ± 0.000382 E-score
GGGGTTCA | 0.256 ± 0.0435 E-score
CAGCACCC | 0.188 ± 0.00201 E-score
GGGTACTA | 0.224 ± 0.00292 E-score
GAGTCATA | 0.184 ± 0.0258 E-score
GTGAACAC | 0.4118 ± 0.00099 E-score
GTGTAGTA | 0.464 ± 0.0137 E-score
CCCCTCCG | 0.2736 ± 0.00272 E-score
ACTCCACT | 0.263 ± 0.0258 E-score
CACCGTCA | 0.209 ± 0.0101 E-score
GTCGTGTA | 0.438 ± 0.00933 E-score
CACCTCCC | 0.256 ± 0.00611 E-score
CATCCACA | 0.177 ± 0.00969 E-score
ATACCCTG | 0.31 ± 0.0148 E-score
CCGTATCA | 0.245 ± 0.0466 E-score
AGGTGTCG | 0.4794 ± 0.00471 E-score
ATTTTACA | 0.19 ± 0.0629 E-score
CGGCTACG | 0.164 ± 0.00561 E-score
AGTGTCAT | 0.462 ± 0.0172 E-score
ACGGAGTC | 0.181 ± 0.0091 E-score
GAGTGCAC | 0.195 ± 0.00266 E-score
CAGCTACA | 0.191 ± 0.0188 E-score
ACTCGGAC | 0.179 ± 0.0406 E-score
GAGTACAC | 0.4362 ± 0.00255 E-score
CCACGGGG | 0.194 ± 0.0115 E-score

Sequence | binding signal
ACTCTGAC | 0.172 ± 0.00272 E-score
AACACGCC | 0.366 ± 0.013 E-score
ACCCTAGG | 0.1523 ± 0.00136 E-score
ACATCGTG | 0.151 ± 0.0256 E-score
AGTGTAAC | 0.419 ± 0.0327 E-score
AAACACGA | 0.324 ± 0.0263 E-score
AGGTGTTC | 0.457 ± 0.00831 E-score
AGGGGTTC | 0.193 ± 0.0251 E-score
CCCCGAGC | 0.198 ± 0.0241 E-score
CACTACGG | 0.188 ± 0.0252 E-score
GATACCCA | 0.3616 ± 0.000587 E-score
CGGATCCG | 0.183 ± 0.00497 E-score
CGGCACCA | 0.181 ± 0.0154 E-score
GGTGCCAC | 0.195 ± 0.0196 E-score
AGCACGCA | 0.24 ± 0.0253 E-score
AGGTGTAC | 0.4703 ± 0.00148 E-score
ATGGACAC | 0.419 ± 0.00799 E-score
CACGAAAC | 0.152 ± 0.0288 E-score
CCCCACGA | 0.1526 ± 0.000735 E-score
CACCTTCA | 0.241 ± 0.0302 E-score
CGGGTAAC | 0.2 ± 0.000757 E-score
ACCCCCGC | 0.318 ± 0.046 E-score
CTCCACAC | 0.251 ± 0.0305 E-score
ACGAACAC | 0.3992 ± 0.00182 E-score
GTATCACA | 0.3 ± 0.034 E-score

Sequence | binding signal
CACCGCGG | 0.3509 ± 0.00344 E-score
ACACTCGT | 0.351 ± 0.0272 E-score
CGGGTTCA | 0.175 ± 0.04 E-score
CGGTGACA | 0.248 ± 0.0377 E-score
ACTAGGGA | 0.18 ± 0.018 E-score
AGGGTGGG | 0.176 ± 0.00829 E-score
ACGTGTTG | 0.346 ± 0.00562 E-score
CCACCCCG | 0.246 ± 0.0156 E-score
ACCCCTGA | 0.2405 ± 0.00201 E-score
CCACACAC | 0.271 ± 0.0195 E-score
AGACACCC | 0.469 ± 0.00936 E-score
AGGTGACA | 0.251 ± 0.0589 E-score
CTTTTACA | 0.17 ± 0.0837 E-score
CGCGCTAC | 0.15 ± 0.0294 E-score
CCCTGCAG | 0.185 ± 0.0216 E-score
CACACGTG | 0.362 ± 0.00543 E-score
ACTAAAAC | 0.168 ± 0.0313 E-score
AAGTACAC | 0.425 ± 0.0204 E-score
AAGCACCG | 0.175 ± 0.0203 E-score
CACTACCA | 0.227 ± 0.00878 E-score
CCTGACCC | 0.159 ± 0.0403 E-score
AACAACAC | 0.414 ± 0.0082 E-score
CTCCCCCA | 0.176 ± 0.0255 E-score
TGTACACA | 0.353 ± 0.00919 E-score
ACCCCGTC | 0.178 ± 0.0222 E-score

Sequence | binding signal
GATCCCCA | 0.267 ± 0.0387 E-score
ACACACGG | 0.301 ± 0.0255 E-score
GGGGTCTA | 0.229 ± 0.0526 E-score
CACCAAGG | 0.265 ± 0.0125 E-score
ACCGTGTC | 0.428 ± 0.0209 E-score
AAGAACAC | 0.423 ± 0.0082 E-score
GAGCACCA | 0.243 ± 0.0142 E-score
CCGACTCC | 0.159 ± 0.044 E-score
GTGGAGTA | 0.29 ± 0.0112 E-score
ATCAGGTG | 0.224 ± 0.00902 E-score
ATACCTAC | 0.224 ± 0.0121 E-score
CACCGTAG | 0.255 ± 0.00273 E-score
CATACACC | 0.4625 ± 0.00144 E-score
CCGTGTGA | 0.299 ± 0.0309 E-score
CGGGAACA | 0.157 ± 0.0155 E-score
GGGTCTCA | 0.162 ± 0.0232 E-score
CCTACCCG | 0.183 ± 0.0228 E-score
CACGGATG | 0.155 ± 0.0314 E-score
CACGGTGA | 0.221 ± 0.0367 E-score
AGTGTCGA | 0.408 ± 0.0268 E-score
CACACAGG | 0.182 ± 0.0584 E-score
CCCACCCA | 0.204 ± 0.0309 E-score
ACACGCGC | 0.363 ± 0.0139 E-score
GGGGTTGA | 0.2 ± 0.025 E-score
AGAAAACA | 0.192 ± 0.0184 E-score

Sequence | binding signal
GTGTTTCA | 0.357 ± 0.00873 E-score
GTTTAAAC | 0.3445 ± 0.00099 E-score
CACACGTC | 0.221 ± 0.00539 E-score
GGGGTAAA | 0.29 ± 0.0101 E-score
ACAGTACA | 0.203 ± 0.0245 E-score
GTTAAGGA | 0.163 ± 0.00211 E-score
CTGGAAAC | 0.178 ± 0.0277 E-score
GGGATACC | 0.341 ± 0.00451 E-score
CGCGTACA | 0.2538 ± 0.00208 E-score
GGAAGACA | 0.155 ± 0.0119 E-score
ACCGAATG | 0.173 ± 0.0343 E-score
ATGAGGGG | 0.195 ± 0.0319 E-score
ATTAACCC | 0.187 ± 0.00393 E-score
GGGTGCCA | 0.2 ± 0.0639 E-score
AGCAGGTG | 0.335 ± 0.0234 E-score
ACCCACAC | 0.348 ± 0.0152 E-score
AAGACCCC | 0.172 ± 0.0514 E-score
ACCCTCGG | 0.2 ± 0.0194 E-score
ACGACCCC | 0.244 ± 0.0306 E-score
AGCACACC | 0.38 ± 0.026 E-score
CTAAAACA | 0.211 ± 0.0343 E-score
AGAGGTAT | 0.221 ± 0.0344 E-score
CACTATTA | 0.158 ± 0.0138 E-score
CCTGTGTC | 0.229 ± 0.0614 E-score
AGGTAGTG | 0.2489 ± 0.00187 E-score

Sequence | binding signal
CGAGTACC | 0.168 ± 0.00651 E-score
AGTGTCAA | 0.424 ± 0.0101 E-score
GATAACCC | 0.19 ± 0.0215 E-score
ACACTGCA | 0.385 ± 0.00749 E-score
CACTAGCG | 0.188 ± 0.0248 E-score
ACACCCGC | 0.4623 ± 0.00219 E-score
CCTTTACA | 0.242 ± 0.0698 E-score
CACCGAAC | 0.335 ± 0.0128 E-score
GGGACACC | 0.478 ± 0.0106 E-score
GTGTTAAA | 0.403 ± 0.0279 E-score
AACACCGC | 0.47579 ± 0.000382 E-score
CCCCTCCA | 0.195 ± 0.0175 E-score
AGTCGGTG | 0.297 ± 0.0328 E-score
ACACATGC | 0.176 ± 0.0202 E-score
GCAACACC | 0.4669 ± 0.000587 E-score
ATCCCCTC | 0.196 ± 0.00519 E-score
TCCCCTAA | 0.172 ± 0.0106 E-score
TACCCGGA | 0.247 ± 0.00272 E-score
ACACCTTA | 0.456 ± 0.00729 E-score
CACCTAGG | 0.225 ± 0.0248 E-score
ACACTCGA | 0.358 ± 0.0137 E-score
ACCCCAGG | 0.249 ± 0.0168 E-score
